Reference: the supplement of paper PMC13380429

System: Vero E6 infected with SARS-CoV-2
Assay: inhibition of SARS-CoV-2 cytopathic effect; higher = more antiviral protection, active = above 15
Settings: 48 h

Measured: inhibition of SARS-CoV-2 cytopathic effect

COc1ccc(-c2nc(N3CCOCC3)c3sc(CN(C)c4ncc(C(=O)NO)cn4)cc3n2)cn1
inactive: 1 nM -0.39% | 8.33 nM -5.36% | 100 nM -18.1% | 833.33 nM -20.7% | 10000 nM -21.4%

CCc1cccc(CC)c1NC(=O)CN(CC(=O)O)CC(=O)O [etifenin]
inactive: 1 nM -0.66% | 8.33 nM 1.39% | 100 nM 0.25% | 833.33 nM 0.46% | 10000 nM 3.26%

c1cn2cc(-c3ccc4cn[nH]c4c3)nc(Nc3ccc(N4CCOCC4)cc3)c2n1
inactive: 1 nM -4.37% | 8.33 nM -3.35% | 100 nM -4.69% | 833.33 nM 0.03% | 10000 nM -4.57%

NC(=O)c1ccc(F)c2c1C[C@@H](N(C1CCC1)C1CCC1)CO2 [robalzotan]
inactive: 1 nM -1.71% | 8.33 nM 2.76% | 100 nM 1.8% | 833.33 nM 0.98% | 10000 nM 3.7%

Cc1ccccc1-c1cc(N2CCN(C)CC2)ncc1N(C)C(=O)C(C)(C)c1cc(C(F)(F)F)cc(C(F)(F)F)c1 [netupitant]
inactive: 1 nM 0.76% | 8.33 nM 0.01% | 100 nM -1.38% | 833.33 nM -1.26% | 10000 nM 8.28%

C[C@]12CC/C(=N\OCCN)C[C@@H]1C(=O)C[C@@H]1[C@@H]2CC[C@]2(C)C(=O)CC[C@@H]12 [istaroxime]
inactive: 1 nM 2.17% | 8.33 nM -1.67% | 100 nM 1.45% | 833.33 nM 3.86% | 10000 nM 6.93%

C[C@@H]1[C@H](O)[C@@H](C)/C=C/C=C/C=C/C=C/C=C/C=C/C=C/[C@H](O[C@@H]2O[C@H](C)[C@@H](O)[C@H](N)[C@@H]2O)C[C@@H]2O[C@](O)(C[C@@H](O)C[C@@H](O)[C@H](O)CC[C@@H](O)C[C@@H](O)CC(=O)O[C@H]1C)C[C@H](O)[C@H]2C(=O)O [amphotericin-b]
inactive: 1 nM -1.34% | 8.33 nM 0.44% | 100 nM -1.99% | 833.33 nM -0.45% | 10000 nM 3.31%

O=C1NC(=O)/C(=C/c2ccc3c(c2)OC(F)(F)O3)S1
inactive: 1 nM 2.29% | 8.33 nM 1.22% | 100 nM -6.83% | 833.33 nM -7.64% | 10000 nM -7.56%

C=CC(=O)Nc1cccc(C)c1Nc1ncc2cc(-c3c(Cl)c(OC)cc(OC)c3Cl)ccc2n1
inactive: 1 nM -1.66% | 8.33 nM -0.88% | 100 nM -0.76% | 833.33 nM 0.98% | 10000 nM 3.67%

C[N@+]1(CC2CC2)CC[C@]23c4c5ccc(O)c4O[C@H]2C(=O)CC[C@@]3(O)[C@H]1C5 [methylnaltrexone]
inactive: 1 nM 1.92% | 8.33 nM -0.19% | 100 nM 1.95% | 833.33 nM 1.11% | 10000 nM 1.64%

O=C(O)CSCC(=O)NC1CCSC1=O (stereo not given) [erdosteine]
inactive: 1 nM 1.03% | 8.33 nM 2.17% | 100 nM 1.67% | 833.33 nM -2.61% | 10000 nM 1.6%

CC(C)(Sc1ccncc1-c1ccc(C#N)c2ccccc12)C(=O)O [verinurad]
inactive: 1 nM -0.56% | 8.33 nM 1.54% | 100 nM 0.77% | 833.33 nM -0.34% | 10000 nM 1.75%

Cc1ccc(C)c([C@H](O)CNC(C)C)c1 [benzenemethanol,-2,5-dimethyl-[[(1-methylethyl)amino]methyl]]
inactive: 1 nM -1.13% | 8.33 nM 2.02% | 100 nM 0.03% | 833.33 nM 0.15% | 10000 nM 1.34%

Cn1cc(-c2ccc3ncc(Cc4ccc5ncccc5c4)n3n2)cn1
inactive: 1 nM -4.59% | 8.33 nM -2.71% | 100 nM -1.81% | 833.33 nM 2.47% | 10000 nM 3.49%

COC(=O)Nc1nc2cc(C(=O)c3cccs3)ccc2[nH]1 [nocodazole]
inactive: 1 nM 2.2% | 8.33 nM 3.05% | 100 nM 0.53% | 833.33 nM 1.99% | 10000 nM -1.47%

CCC/C=C1\OC(=O)C2=C1CCC=C2 [ligustilide]
inactive: 1 nM 8.3% | 8.33 nM 9.89% | 100 nM 8.75% | 833.33 nM 5.16% | 10000 nM 5.79%

CCN1C[C@]2(OC(=O)c3ccccc3NC(C)=O)CC[C@H](OC)[C@@]34[C@@H]2C[C@@H]([C@@H]13)[C@@]1(O)C[C@H](OC)[C@H]2C[C@@H]4[C@]1(O)[C@H]2OC [lappaconite]
inactive: 1 nM 6.58% | 8.33 nM 2.61% | 100 nM 1.75% | 833.33 nM 0.15% | 10000 nM 0.28%
